Most compounds without a hit are left out; they make up all but 3.1% or so of the library.
Neddyl block = cullin neddylation inhibition; P61081+Q13564; TR-FRET cullin neddylation, biochemical; calls only at 25 µM; 0.58% of 360,000 active; in the data active means inhibition above about 36%
LEDGF integ inh = blocks HIV-1 LEDGF/p75-dependent DNA integration; TR-FRET IN-LEDGF/p75 DNA integration, Eu/Cy5; inhibition, % at 3.7 µM; 0.64% of 370,000 active; AID 743269;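 active means inhibition above the screen-wide mean plus 3 SD, cut at about 13% in these data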;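 further: signal is the Cy5 over europium emission ratio at 671 and 618 nm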
UHRF1 MBD2 ctr = blocks human UHRF1 binding to methylated DNA; Q96T88; UHRF1 binding to methylated oligo, TR-FRET; inhibition, % at 4.4 µM; 0.75% of 370,000 active; in the data active means inhibition above about 21%;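 further: UHRF1 SRA domain binding a hemimethylated CpG hairpin DNA probe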
Target sequence (Q96T88 whole entry, looked up, the tested form may be a part): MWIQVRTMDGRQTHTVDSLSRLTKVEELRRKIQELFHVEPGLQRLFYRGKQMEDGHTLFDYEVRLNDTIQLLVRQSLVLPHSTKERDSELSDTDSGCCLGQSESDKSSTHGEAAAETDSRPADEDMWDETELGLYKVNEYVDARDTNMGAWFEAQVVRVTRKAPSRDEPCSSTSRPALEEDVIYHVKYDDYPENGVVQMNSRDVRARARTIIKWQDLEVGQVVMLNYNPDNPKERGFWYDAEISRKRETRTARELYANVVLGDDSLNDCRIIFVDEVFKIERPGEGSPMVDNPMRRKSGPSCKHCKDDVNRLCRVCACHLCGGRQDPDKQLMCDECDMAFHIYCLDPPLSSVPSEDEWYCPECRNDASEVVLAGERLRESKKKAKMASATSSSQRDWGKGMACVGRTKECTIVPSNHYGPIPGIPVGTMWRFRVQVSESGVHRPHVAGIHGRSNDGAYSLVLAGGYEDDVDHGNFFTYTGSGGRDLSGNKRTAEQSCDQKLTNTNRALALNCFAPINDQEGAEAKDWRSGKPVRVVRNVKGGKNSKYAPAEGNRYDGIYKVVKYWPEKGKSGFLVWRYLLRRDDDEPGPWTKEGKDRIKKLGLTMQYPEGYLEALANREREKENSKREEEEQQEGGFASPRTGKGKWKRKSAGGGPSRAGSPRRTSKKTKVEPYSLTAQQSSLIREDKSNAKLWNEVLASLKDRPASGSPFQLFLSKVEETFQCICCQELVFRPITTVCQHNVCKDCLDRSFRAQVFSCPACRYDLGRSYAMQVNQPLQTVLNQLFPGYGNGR
MBD2 inh = inhibitors of human MBD2 binding to methylated oligonucleotide | 0.31% of 370,000 active | inhibition, % at 4.4 µM | TR-FRET | Q9UBB5; in the data active means inhibition above about 13%
Rin1-Abl PPI inh = human Rin1-Abl interaction inhibition. TR-FRET Rin1/Abl binding, biochemical. P00519+Q13671. inhibition, % at 7.35 µM. 0.4% of 360,000 active; in the data active means inhibition above about 5%, passing the limit was not always enough
KLK7 zymogen act = activators of human kallikrein-7 zymogen. P49862. purified proKLK7, EDANS-DABCYL substrate fluorescence; 100% is mature enzyme control, 0% vehicle. activation, % at 7 µM. 0.9% of 370,000 active;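 active means activation above the mean of all tested compounds plus 3 SD, computed per campaign excluding outliers beyond control limits, cut at about 13% in these data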
proKLK7 act conf = proKLK7 activation, confirmation; 68% of 3,200 active; purified proKLK7, EDANS-DABCYL substrate fluorescence; scaled: vehicle 0, mature enzyme 100; shares compounds with KLK7 zymogen act; activation, % at 7 µM;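 active means activation, as change over the incubation, above the mean of all tested compounds plus 3 SD, cut at about 13% in these data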
EDANS interfere = counter-screen for kallikrein-7 activators: EDANS-DABCYL optical interference; activation, % at 7 µM; EDANS-DABCYL substrate fluorescence interference, no enzyme, 4 h; solvent 0%, active enzyme control 100%; 80% of 3,200 active; shares compounds with KLK7 zymogen act; AID 686952;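 active means activation above the all-compound mean plus 3 SD, ignoring values outside control-based bounds, cut at about 4.8% in these data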;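 further: value is the 4 h activation minus the activation read at time zero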
Hits are given with their value; – = inactive; · = no result shown.

SMILES | Neddyl block | LEDGF integ inh | UHRF1 MBD2 ctr | MBD2 inh | Rin1-Abl PPI inh | KLK7 zymogen act | proKLK7 act conf | EDANS interfere
CC(NC(=O)CNC(=O)c1cccs1)c1cccc(C(F)(F)F)c1 (configuration not stated) | – | – | – | – | – | – | · | ·
O=c1nc(-c2ccccc2)c2cc(Cl)ccc2[nH]1 | · | – | – | – | – | 14 | 29 | 28
Cn1cccc1CC(=O)N/N=C/c1ccco1 | – | – | – | – | – | – | · | ·
CC(C(=O)N1c2ccccc2CC1C)N1CCN(S(=O)(=O)c2ccccc2F)CC1 (configuration not stated) | – | – | – | – | – | – | · | ·
CNS(=O)(=O)c1ccc2c3c(cccc13)C(=O)N2C | · | – | – | – | – | 35 | 55 | 66
O=C1C(=O)N(Cc2ccncc2)C(c2cccc(O)c2)/C1=C(\O)c1ccc2c(c1)OCCO2 (configuration not stated) | – | – | – | – | – | 15 | – | 7.4
CC1CN(S(=O)(=O)c2cccc(C(=O)NCCCn3ccnc3)c2)CC(C)O1 (configuration not stated) | – | – | – | – | – | – | · | ·
CN(CC(=O)Nc1ccccc1N1CCCC1)S(=O)(=O)c1ccc(F)cc1 | – | – | – | – | – | – | · | ·
O=c1c(-c2ccc(Cl)cc2)coc2c(CN3CCOCC3)c(O)ccc12 | · | – | – | – | – | 19 | 21 | 23
CC(C)N(CCNC(=O)C1CCCN(c2ncnc3c2nc2n3CCCCC2)C1)Cc1ccccc1 (configuration not stated) | – | – | – | – | – | – | · | ·
CN(C(=O)C1CCCO1)c1nnc(-c2ccccn2)s1 (configuration not stated) | – | – | – | – | – | 98 | 94 | 95
CC1(C)CC(=O)c2cc(OCC(=O)NCc3cccnc3)ccc2O1 | · | – | – | – | – | 48 | 62 | 66
CCOc1cccc(=O)c2c(C)n(Cc3ccccc3)c(C)c12 | – | – | – | – | – | – | · | ·
COc1ccc(-c2oc3c(c2C#CC(C)(C)O)C(OC)CCC3)cc1 (configuration not stated) | · | – | – | – | · | 23.1 | – | –
C/C(=N\NC(=O)c1cc(-c2ccc(C)s2)nc2ccccc12)c1cccnc1 | · | – | – | – | – | 65.7 | – | –
O=C(N1CCC(C(O)(c2ccccc2)c2ccccc2)CC1)n1ncc(C(O)(c2ccccc2)c2ccccc2)n1 | · | – | – | – | · | · | · | ·
C/C(CC(=O)Nc1cccc(Cl)c1Cl)=N\NC(=O)c1ccccc1C | – | – | – | – | – | – | · | ·
COc1ccc(-c2coc3c(CN4CCOCC4)c(O)ccc3c2=O)cc1 | · | – | – | – | – | 52 | 50 | 56
COCCn1c(C)nnc1SCC(=O)Nc1ccccc1[N+](=O)[O-] | – | – | – | – | – | 39 | – | –
Cc1cccc(S(=O)(=O)NNC(=O)c2sc(C)nc2C)c1 | – | – | – | – | – | – | · | ·
CO[C@H]([C@H](C)/C=C/N(C)C=O)[C@@H](C)C(=O)CC[C@H](C)[C@H](O)[C@H](C)[C@H]1OC(=O)/C=C/C(C)=C/C[C@H](O)C[C@@H]2C=CC[C@@H](C[C@H](OC)[C@@H](CO)[C@@H](OC)C[C@@H](OC)[C@@H]1C)O2 | · | – | – | – | · | · | · | ·
CCC1(CC)Cc2ccccc2-c2nc(NCCO)[nH]c(=O)c21 | · | – | – | – | – | 25 | – | –
Cc1cc(=O)oc2cc3c(cc12)OCO3 | · | – | – | – | – | 36 | 67 | 74
O=C(C1CCN(c2cncnc2)CC1)N1CCOCC1 | · | – | – | – | · | – | · | ·
CC(C)C[C@@H]1COc2cc(Br)ccc2S(=O)(=O)N1Cc1cn(CC2CCCCC2)nn1 | · | – | – | – | · | – | · | ·
SMILES | Neddyl block | LEDGF integ inh | UHRF1 MBD2 ctr | MBD2 inh | Rin1-Abl PPI inh | KLK7 zymogen act | proKLK7 act conf | EDANS interfere
COC(=O)c1cc(=O)nc2sc3cc(OC)ccc3n12 | · | – | – | – | – | 29 | 22 | 24
Nc1ccc(-c2nc3ccc(N)cc3s2)cc1 | – | – | – | – | – | 61 | 67 | 70
CCOC(=O)[C@]12CCCC=C1N(Cc1ccccc1)C(=O)[C@H](CC(=O)N1CCN(C(=O)c3ccco3)CC1)C2 | – | – | – | – | · | – | · | ·
Cc1ccc(C)c(S(=O)(=O)N2CCN(CC(=O)Nc3sccc3C#N)CC2)c1 | – | – | – | – | – | – | · | ·
CNC(=O)C(C)N1c2cccc3cccc(c23)S1(=O)=O (configuration not stated) | – | – | – | – | – | 15 | – | 13
Cc1cc(NCCOCCO)n2c(nc3ccccc32)c1C#N | · | – | – | – | – | 48 | 85 | 92
CCOc1c2ccc(C(=O)NCc3ccc4c(c3)OCO4)cc2nn1CCOC | · | – | – | – | – | 13 | – | –
CCn1c(SCC(=O)N/N=C/c2cccc(Oc3ccccc3)c2)nnc1-c1ccccc1 | · | – | – | – | · | – | · | ·
COc1ccc(C(=O)N(C)Cc2cnn(Cc3ccccc3)c2)cc1S(=O)(=O)N1CCOCC1 | – | – | – | – | – | – | · | ·
O=C(Nc1c2c(nc3ccccc13)CCCC2)c1ccccc1Cl | – | – | – | – | – | – | · | ·
CC1(c2nnc(-c3ccccc3)o2)CC(c2cccnc2)=NO1 (configuration not stated) | – | – | – | – | – | – | · | ·
CC[C@H]1C(c2ccc(F)cc2)=NN(c2ccccc2)[C@@H]1CO | · | – | – | – | – | 22 | – | –
CCOC(=O)c1oc2ccc(OC)cc2c1NC(=O)CN1CCN(C)CC1 | · | – | – | – | – | 16 | – | –
COc1ccc(O)c(C(=O)c2cnn(C(=O)c3cc(C)oc3C)c2)c1 | – | – | – | – | – | 40 | 174 | 144
O=C(COC(=O)c1ccccc1NCCO)Nc1ccc(S(=O)(=O)NC2=NCCCCC2)cc1 | · | – | – | – | – | 23 | – | –
O=c1c2ccccc2[nH]c2ccccc12 | · | – | – | – | – | 17 | 17 | 24
CCn1ncc(NC(=S)Nc2ccc3c(c2)OCO3)c1C(N)=O | – | – | – | – | – | – | · | ·
COCCCNC(=O)C[C@H]1C[C@@]2(C(=O)OC)C(=C[C@H](C(C)(C)C)O[C@@H]2C)N(CCC2=CCCCC2)C1=O | · | – | – | – | · | – | · | ·
COc1cc(/C=C2/C(=O)CNC2=O)ccc1O | – | – | – | – | – | – | · | ·
Fc1ccc(-c2n[nH]c(=S)n2N=Cc2cccc(OCc3ccccc3)c2)cc1 | · | – | – | – | · | – | · | ·
Cc1ccc(-c2cc(C(=O)NCc3ccco3)c3ccccc3n2)s1 | · | – | – | – | – | 15.6 | 21.6 | 65.4
COC1=CC(=O)OC(c2cccc(C(F)(F)F)c2)C1 (configuration not stated) | – | – | – | – | · | – | · | ·
NCCCN1CCOCC1 | – | – | – | – | – | – | · | ·

High-throughput results deposited in PubChem by several laboratories.
